The source of these data is PubChem BioAssay AID463173 (ICCB-Longwood Screening Facility, Harvard Medical School, 2010).

Out of some 52,000 compounds screened, about 1,700 (3.3%) were called active. No stated cut-off is given here; in the data, active means survival mostly below about 52% (no sharp cut-off); inactive means mostly above about 56%. For the sample, actives were picked, then their nearest neighbours and some compounds at random.

The test system of the experiment is Wild type. Briefly: S. aureus survival, RN4220 and DeltatarO strains – OD600, teichoic acid synthesis inhibitors, primary screen (AID 463173). The settings on record: S. aureus RN4220 wild type/DeltatarO growth, OD600, 18 h, active compounds read low, screened at 18.75 µg/mL (by protocol).
Turning to `O=C(CN(C1CCCCC1)S(=O)(=O)c1ccccc1)N1CCCCC1`, the survival was 101% (inactive). On to `CN(C(=O)CSc1cn(CC(=O)N2CCCC2)c2ccccc12)c1ccccc1`, for which the survival was 83% (inactive). Take `Cc1ccc(C(=O)Nc2cccc3cccnc23)cc1Cl`: the survival is 75% (inactive). Consider `CCCCn1cnc2cc(NC(=O)c3cc(OC)c(OC)c(OC)c3)ccc21`, for which the survival was 79% (inactive). With `CCC(=O)Oc1c(Sc2ccc(C)cc2)c(C)nn1-c1ccccc1` the figure was 55% (inactive).

In the case of `Cc1ccc(S(=O)(=O)N2CCN(Cc3ccc4c(c3)OCO4)CC2)cc1`, the survival is 64% (inactive).

Take `COC(=O)c1c(NC(=O)/C(C#N)=C/c2ccc(OC)cc2)sc2c1C(C(=O)OC)CC2` (centres undefined): the survival is 71% (inactive).

As to `Cc1ccc(-n2c(C)cc(CO)c2C)cc1`, the survival is 100% (inactive). In the case of `COc1cc(CNCCSc2nnnn2C)cc(Cl)c1OCc1ccccc1` it was 59% (inactive); in that of `CC1=C(c2ccc(C)c(C)c2)S(=O)(=O)N=C1N1CCC(C(=O)N2CCCCC2)CC1`, 129% (inactive). As for `CCOC(=O)c1cnc(N2CCN(c3cccc(C)c3C)CC2)c2ccccc12`, the survival was 85% (inactive). `CCOc1ccc(CNC(=O)c2cc3c(=O)n(C)c4ccccc4c3s2)cc1`: the survival is 84% (inactive). As to `CCOC(=O)c1c(NC(=O)COc2cc(C)ccc2C(C)C)sc(C)c1C`, the survival is 67% (inactive).

Turning to `CCOC(=O)c1ccc(N2CCN(c3cccc(OC)c3)CC2)c(NC(=O)Nc2ccc(OCC)cc2)c1`, the survival is -6% (active).

As for `Cc1cc(F)ccc1S(=O)(=O)Nc1ccc2oc3c(c2c1)CC(C)CC3` (centres undefined), the survival was -6% (active).

Take `O=C(NCCSc1c(-c2ccc(Br)cc2)[nH]c2ccccc12)c1ccc(S(=O)(=O)N2CCOCC2)cc1`: the survival was 84% (inactive). Take `Cc1ccc(-n2nc(C)c(C(=O)NCCCN3CCN(c4ccc(F)cc4)CC3)c2-n2cccc2)cc1`: the survival was 101% (inactive). In the case of `CCOC(=O)c1ccc(CSc2nnc3cc(C)c4ccccc4n23)cc1` it was 108% (inactive); in that of `Cc1ccccc1CN1C(=O)C(O)(c2c[nH]c3ccccc23)c2cc(Cl)ccc21` (centres undefined), -11% (active); in that of `Cc1ccc(Cl)cc1N(C)C(=O)c1noc2c1CCCCC2`, 65% (inactive). In the case of `CCOC(=O)c1cnc2c(Cl)c(Cl)ccc2c1Nc1ccc(N(C)C)cc1` it was 80% (inactive); in that of `CCN1c2ccccc2-c2nc(SCC(=O)Nc3cc(OC)cc(OC)c3)ncc2S1(=O)=O`, 32% (inactive). In the case of `CCOC(=O)c1cc(S(=O)(=O)Nc2ccc(OC(F)(F)F)cc2)[nH]n1` it was 87% (inactive). On to `CCCCN(CC)C(=O)CSc1c2c(nc3ccc(Cl)cc13)CCCC2`, for which the survival is -2% (active). Regarding `CC1CCCCN1CCCNC(=O)c1cc(Sc2cccc(Cl)c2)nc2ccccc12` (centres undefined), the survival was 54% (inactive). With `COc1ccc(C(=O)Oc2c(Sc3ccc(C)cc3)c(C)nn2C(C)(C)C)cc1OC` the figure was 127% (inactive); with `Cc1ccc(C)c(Cn2c(C(C)NC(=O)c3ccc(F)cc3)nc3ccccc32)c1` (centres undefined), 83% (inactive). For `O=C(NCCc1ccc(Cl)cc1)C(=O)NCC(c1ccco1)S(=O)(=O)c1cccs1` (centres undefined), the survival was -3% (active).

Consider `COc1ccccc1CCNC(=O)c1cccn1-c1nnc(N2CCCCC2)s1`, for which the survival is 87% (inactive). With `CC1=CC(C)C2C(=O)N(c3ccccc3)C(=O)C2C1` (centres undefined) the figure was 111% (inactive); with `Cc1ccc(C)c(NC(=O)CCn2nc(C)c3c(C)n(-c4ccccc4)nc3c2=O)c1`, 10% (active).

Consider `c1ccc(-n2nnnc2N2CCCC2)cc1`, for which the survival is 102% (inactive).

For the molecule `O=C(COc1ccc(Cl)cc1)NCCc1csc(-c2ccc(F)cc2)n1`, the survival was 73% (inactive). With `CCOCCc1nn2c(=O)cc(COC(=O)c3ccccc3OC)nc2s1` the figure was 78% (inactive); with `C#CCN1C(=O)C(O)(CC(=O)c2ccc(OC)c(OC)c2)c2cc(Br)ccc21` (centres undefined), 111% (inactive). With `CCOC(=O)c1ccccc1NC(=O)CSc1nc2cn(CC)nc2c(=O)n1Cc1ccc(Cl)cc1` the figure was 67% (inactive). In the case of `COc1ccc2cc(CNc3ccccc3)c(=O)n(CC(=O)Nc3ccc(C)cc3C)c2c1` it was -2% (active); in that of `CCC(Cn1nnc2ccccc2c1=O)NC(=O)Nc1ccccc1OC` (centres undefined), 93% (inactive). Turning to `CCOC(=O)C1CCCN(C(=O)c2cc3c(Cl)nc4ccccc4c3s2)C1` (centres undefined), the survival is 41% (inactive).

On to `CCc1ccc(CNC(=O)c2c(C)oc3ncnc(N4CCOCC4)c23)cc1`, for which the survival was 133% (inactive). In the case of `COc1ccc(-c2noc(CN(C(=O)c3ccccc3Cl)C(C)C)n2)cc1` it was 97% (inactive); in that of `CCOc1cccc(C(=O)Nc2cc(C)c(O)c(-c3nc4ncccc4o3)c2)c1`, 84% (inactive); in that of `C1CN(C(N2CCOCC2)N2CCOCC2)CCO1`, 104% (inactive). With `Cc1cccc(CNC(=O)CCCN2C(=O)CCn3nc(-c4cn(C)c5ccccc45)cc32)c1` the figure was -6% (active); with `COC(=O)COc1ccc(S(=O)(=O)N2CCCCC2)cc1C`, 117% (inactive). In the case of `CC(C)(C)NSc1nc2ccccc2s1` it was 68% (inactive). Consider `O=S(=O)(c1ccccc1)c1nc(-c2ccc(F)cc2)oc1N1CCOCC1`, for which the survival is 73% (inactive). In the case of `CC1CCN(C(=O)CSc2n[nH]c(-c3ccc(F)cc3)n2)CC1` it was 76% (inactive).

With `CN(C)c1ccc(C(CNS(=O)(=O)c2ccc(Cl)cc2)N2CCCC2)cc1` (centres undefined), the survival is -3% (active). In the case of `CC(C)Oc1ccc(CNC(=O)c2sc3ncccc3c2-n2cccc2)cc1` it was 64% (inactive); in that of `CSc1nc(Nc2ccc(C)cc2C)cc(-c2ccccc2)n1`, 50% (inactive). In the case of `COc1cc2oc(=O)c(CC(=O)N3CCCCC3)c(C)c2cc1Cl` it was 84% (inactive).

As for `O=C(Cc1ccccc1)Nc1c(C(=O)c2ccccc2)oc2ccccc12`, the survival was 7% (active). With `CCN(C(=O)CCc1nc(-c2ccc(C)cc2)no1)c1cccc(C(F)(F)F)c1` the figure was 0% (active); with `Cc1cc(C)c(OCC(=O)Nc2cccc(-c3nc4ncccc4o3)c2)c(Br)c1`, 4% (active); with `CCN(CC)c1ccc(NC(=O)CN2C(=O)c3cccnc3Oc3ccccc32)c(C)c1`, 135% (inactive). In the case of `O=C(Nc1cccc(F)c1)c1cnc2sc(N3CCCC3)nn2c1=O` it was 74% (inactive); in that of `CCS(=O)(=O)c1ccccc1C(=O)N(Cc1cccnc1)c1nc2cc(C)c(C)cc2s1`, 118% (inactive); in that of `CCn1c(=O)c2cc(C(=O)NCc3ccc(F)cc3Cl)sc2c2ccccc21`, 81% (inactive).
